Assay results taken from PubChem BioAssay (NCI).
The panel holds about 83,000 compounds, 20% with a hit somewhere; the sample as a whole holds those more often.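 In brief: 96-well plates, 48 h treatment, single concentration, percent growth endpoint.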 Values without a mark were called inactive. Activity calls are given as the source filed them. Rule for the calls: active = growth percent below 10; inactive = the rest.

How the values were obtained:
Assay in all cases: NCI-60 one-dose screen, 48 h (100 = growth as untreated, 0 = no growth, -100 = all killed)
Settings in all cases: 10 µM unless noted
[1] = system: EKVX NSCLC
[2] = system: SN12C renal
[3] = system: UO-31 renal
[4] = system: TK-10 renal
[5] = system: ACHN renal
[6] = system: CAKI-1 renal
[7] = system: A498 renal
[8] = system: CCRF-CEM leukemia
[9] = system: MOLT-4 leukemia
[10] = system: SR leukemia
[11] = system: RPMI-8226 leukemia
[12] = system: OVCAR-8 ovarian
[13] = system: OVCAR-5 ovarian
[14] = system: OVCAR-4 ovarian
[15] = system: SK-OV-3 ovarian
[16] = system: IGROV1 ovarian
[17] = system: OVCAR-3 ovarian
[18] = system: HS 578T breast
[19] = system: NCI/ADR-RES ovarian

SMILES	growth [1]	growth [2]	growth [3]	growth [4]	growth [5]	growth [6]	growth [7]	growth [8]	growth [9]	growth [10]	growth [11]	growth [12]	growth [13]	growth [14]	growth [15]	growth [16]	growth [17]	growth [18]	growth [19]
NC(=S)N/N=C/c1cn(-c2ccccc2)nc1-c1cc2ccccc2oc1=O	75.3%	63.1%	50.7%	77.2%	77.4%	44.1%	-6.2% (active)	53.7%	33.4%	12.2%	33.4%	64.5%	88.1%	79.2%	83.2%	46.7%	34.4%	64.4%	48.6%
Cc1ccc(/C=C2\CN(C(=O)C(Cl)Cl)C/C(=C\c3ccc(C)cc3)C2=O)cc1	-48.7% (active)	-51.3% (active)	-100% (active)	-63.1% (active)	-97.8% (active)	-49.6% (active)	-89.3% (active)	9.16% (active)	0.0942% (active)	1.68% (active)	-19.3% (active)	4.74% (active)	-44.6% (active)	25%	29%	-58.8% (active)	-97.8% (active)	9.67% (active)	8.57% (active)
C/C(C=O)=C\c1ccc2c(c1)OCO2	102%	110%	102%	90.7%	113%	107%	68%	-5.12% (active)	116%	109%	96.7%	106%	110%	109%	105%	116%	132%	115%	107%
Cc1ccc(S(=O)(=O)n2cc(C3C(Cl)C(=O)N3c3ccc(N4CCOCC4=O)cc3)c3ccccc32)cc1 (configuration not stated)	72.6%	44.5%	37.6%	88%	71.4%	24.9%	65.8%	29.5%	47.5%	24.6%	21.6%	55.5%	78.5%	52.4%	93.9%	72.6%	30.4%	41.8%	32.6%
O=C(N/N=C/c1ccc(Cl)cc1Cl)c1ccc2nc(-c3ccc(Cl)cc3)[nH]c2c1	8.23% (active)	-36.9% (active)	21.6%	-4.33% (active)	-20.2% (active)	61.2%	56.2%	15.5%	4.45% (active)	-24.2% (active)	2.83% (active)	14.2%	23.7%	-17.9% (active)	49.8%	-27.4% (active)	-52.9% (active)	33%	41.2%
COc1cc(OC)cc(C2C(C#N)=C(N)Oc3c2ccc2ccc(O)cc32)c1 (configuration not stated)	32.9%	9.97% (active)	18.7%	48.3%	15.8%	21.1%	32.1%	7.39% (active)	7.26% (active)	12.6%	8.83% (active)	18.1%	33.1%	55.6%	42.3%	14.3%	-16% (active)	53.2%	-8.97% (active)
CCOC(=O)Nc1nc2ccc(SCC(C)C)cc2s1	48.7%	44.4%	37.6%	33%	45.6%	96.6%	21.5%	21.5%	31.8%	12.5%	32.3%	49.1%	50.2%	95.3%	28.6%	51.1%	-16.4% (active)	30.3%	14.1%
NC(CSC(c1ccccc1)(c1ccccc1)c1ccc2c(c1)OCO2)C(=O)O (configuration not stated)	–	36.7%	53%	69.8%	53%	37%	34.3%	–	7.18% (active)	5.57% (active)	-7.99% (active)	19.4%	41%	70.7%	15.2%	42.2%	3.46% (active)	15.7%	53.9%
C=C1C(=O)O[C@H]2[C@H]1CC/C(Cn1cc(-c3cc(C(F)(F)F)cc(C(F)(F)F)c3)nn1)=C\CC[C@@]1(C)O[C@@H]21	-97.1% (active)	-77.5% (active)	-96.3% (active)	-99.4% (active)	-92.6% (active)	-95.3% (active)	-94.5% (active)	-32.9% (active)	-28.2% (active)	-48.5% (active)	-31.4% (active)	-85.7% (active)	-69.4% (active)	-95.1% (active)	-89.5% (active)	-78.6% (active)	-92.7% (active)	-30.5% (active)	-35.7% (active)
CCOC(=O)c1c(C)nc2c(c1N)CC(=O)N2Cc1cc(OC)c(OC)c(OC)c1	51.6%	74%	62.2%	54.8%	64.9%	50.6%	35.8%	–	52.1%	20.7%	40.9%	61.9%	93%	51.3%	57.2%	53.1%	23.5%	65.1%	17.6%
COc1cc(/C=C2\C(=O)N(c3c(Cl)cccc3Cl)c3ccccc32)cc(OC)c1OCCCCCCn1c2ccccc2c(=O)c2ccccc21	111%	96.8%	74.3%	112%	91.9%	82.9%	123%	104%	90%	85.7%	102%	98.3%	88.6%	95.5%	110%	75.5%	104%	113%	109%
N#Cc1c(N2CCOCC2)nc(=S)[nH]c1-c1ccccc1	56.8%	73.7%	76.9%	57.6%	73.9%	61.4%	13.7%	62.3%	73.6%	53.1%	73.6%	81.8%	71.7%	77.3%	64.4%	29.1%	66.8%	26.8%	80.9%
COc1cc(-c2nc(SCCC(C)C)nc(N3CCOCC3)c2C#N)cc(OC)c1OC	–	54.9%	73.9%	46.5%	101%	76.2%	108%	78.8%	89.2%	-10.1% (active)	–	43.1%	102%	-25.2% (active)	88.6%	79.6%	-33.3% (active)	76.7%	79%
COc1cc(C(=O)c2c(N)ncn2-c2ccccc2)cc(OC)c1OC	102%	88.2%	81.2%	106%	102%	92.3%	90.2%	92.5%	109%	122%	136%	101%	102%	101%	95.4%	88.1%	99.2%	98.5%	82.5%
CN1CCN(Cc2cc(NC(=O)c3cccc(C#Cc4cccc5[nH]nc(N)c45)c3)cc(C(F)(F)F)c2)CC1	46%	19.3%	-17% (active)	61.4%	4.75% (active)	70.8%	–	-8.44% (active)	-35.2% (active)	-28.7% (active)	11.2%	–	36.1%	24.8%	81.6%	11.1%	64.1%	22.3%	50.8%
O=c1[nH]c(-c2ccc(Cl)cc2)cn1-c1ccc(-n2cc(-c3ccc(Cl)cc3)[nH]c2=O)cc1	109%	92%	105%	103%	102%	65.1%	109%	107%	107%	98%	123%	92%	104%	98.5%	97.5%	102%	109%	102%	108%
